Measurements published in PubChem BioAssay (Tox21).
Inconclusive results are not listed. Calls of active or inactive are those of the source. Unless noted, calls come from the whole dose curve; as a rule, active = well fitted curve in the direction sought with a large enough effect in the repeat runs; inconclusive = weak or mixed curves; inactive = no such curve, though single readings can be large; an effect the other way counts as inactive or inconclusive.

Columns and labels:
[1] = qHTS assay to identify small molecule agonists of the estrogen receptor alpha (ER-alpha) signaling pathway in the presence of an antagonist - cell viability counter screen (AID 1259386);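 note: series mostly up to about 92 µM; cells exposed to compounds for 22 h at 37 °C before the viability read; nearly all actives have a fitted effect of over 30% in size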
Outline: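 Viability counter screen using VM7Luc4E2 (full-length ER-alpha, four ERE-luciferase). The cells were treated with compounds alongside ICI-182,780 10.0nM for 22hr, and live-cell protease fluorescence was quantified with CellTiter-Fluor.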

[2] = molecular target: Progesterone receptor (Homo sapiens) (UniProt P06401); test: qHTS assay to identify small molecule agonists of the progesterone receptor (PR) signaling pathway (AID 1346784; calls by dose curve; note: nearly all actives have a fitted effect of over 30% in size)
Outline: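 Beta-lactamase reporter read-out: after 16 hr compound treatment at 37C and a further 2 hr at room temperature with LiveBLAzer B/G FRET substrate, fluorescence was measured in PR-UAS-bla HEK 293T cells grown in 2% charcoal-stripped serum.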

[3] = molecular target: Progesterone receptor (Homo sapiens) (UniProt P06401); test: qHTS assay to identify small molecule antagonists of the progesterone receptor (PR) signaling pathway (AID 1346795; active = well fitted inhibition curve with a large enough effect in the signal ratio in the repeat runs, not every such curve was filed as active; the % refers to the signal ratio)
Outline: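 Read-out is fluorescence from the LiveBLAzer B/G FRET substrate, cleaved by a UAS-controlled beta-lactamase in PR-UAS-bla HEK293T cells after 16 hr exposure to compound plus 1 nM promegestone (final), followed by 2 hr at room temperature.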

[4] = qHTS assay to identify small molecule antagonists of the progesterone receptor (PR) signaling pathway - cell viability counter screen (AID 1346798);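 note: HEK293T PR-UAS-bla cells stimulated with the agonist R5020; series mostly up to about 92 µM; nearly all actives have a fitted effect of over 50% in size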
Outline: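 HEK293T PR-UAS-bla, 2% charcoal-stripped FBS; 4 hr pre-plate; cpd + R5020, 16 h 37C; LiveBLAzer read first; then CellTiter-Glo 30 min RT, luminescence.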

[5] = qHTS assay to identify small molecule agonists of the progesterone receptor (PR) signaling pathway - cell viability counter screen (AID 1346799; calls by dose curve; note: nearly all actives have a fitted effect of over 45% in size)
Outline: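 Luminescence from CellTiter-Glo, added after the beta-lactamase FRET read in the same wells, gave cytotoxicity in PR-UAS-bla HEK293T cells treated with compounds for 16 hr at 37C.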

[6] = qHTS assay to identify small molecule antagonists of the TGF-beta/Smad signaling pathway - cell viability counter screen (AID 1346824); note: nearly all actives have a fitted effect of over 50% in size
Outline: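 Cytotoxicity counter-screen run in the same wells as the beta-lactamase Smad reporter read: CellTiter-Glo luminescence after 30 min at room temperature. HEK 293T SBE-bla cells had 5 hr compound exposure at 37 C with TGF-beta1 (0.25 ng/mL stock).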

[7] = qHTS assay to identify small molecule agonists of the TGF-beta/Smad signaling pathway (AID 1346859; active = well fitted activation curve with a large enough effect in the signal ratio in the repeat runs, not every such curve was filed as active; the % refers to the signal ratio; note: series mostly up to about 77 µM)
Outline: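 SBE-bla HEK 293T, 4,000 cells/well, plated o/n; cpd in DMSO, 5 hr, 37 C/5% CO2; B/G FRET substrate 2 hr RT; ex 405, em 460/530 nm.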

[8] = molecular target: Thyrotropin-releasing hormone receptor (Homo sapiens) (UniProt P34981); test: qHTS assay to identify small molecule antagonists of the thyrotropin-releasing hormone receptor (TRHR) signaling pathway (AID 1346877; active = well fitted inhibition curve with a large enough effect in the repeat runs, not every such curve was filed as active; note: series mostly up to about 51 µM)
Outline: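 Following an 18 h incubation at 37 °C and a 2 h calcium dye load, TRHR-HEK293 cells were exposed to compound (5 min, room temperature) and challenged with TRH, 1 nM final.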

[9] = molecular target: Thyrotropin-releasing hormone receptor (Homo sapiens) (UniProt P34981); test: qHTS assay to identify small molecule agonists of the thyrotropin-releasing hormone receptor (TRHR) signaling pathway (AID 1346891; calls by dose curve; note: series mostly up to about 58 µM)
Outline: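 Intracellular calcium rise, read as fluorescence every second for 3 min, served as the agonist signal in dye-loaded HEK293 cells expressing TRHR; each compound ran at 15 concentrations in triplicate.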

[10] = Human pregnane X receptor (PXR) small molecule agonists, qHTS cell viability counter screen (AID 1346977); note: nearly all actives have a fitted effect of over 50% in size
Outline: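 PXR-Luc HepG2, 2,000 cells/well, 5% charcoal-stripped FBS; 5hr settle; cpd 24hr, 37C/5% CO2; CellTiter-Fluor at 23hr, read 1hr later (fluorescence).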

[11] = Caspase-3/7 induction in HepG2 cells by small molecules, qHTS assay (AID 1346978); note: nearly all actives have a fitted effect of over 15% in size
Outline: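 Caspase-3/7 induction was measured by Caspase-Glo 3/7 luminescence (30 min, room temperature) after a 17 hr compound exposure of wild-type HepG2 cells seeded at 2,000 per well and pre-incubated 5 hr.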

[12] = Caspase-3/7 induction in CHO-K1 cells by small molecules, qHTS cell viability counter screen (AID 1346979); note: nearly all actives have a fitted effect of over 35% in size
Outline: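 Cells (CHO-K1, wild type) are plated at 1,500 per well and incubated 5hr. Test compounds in DMSO are then pinned in, followed by 16hr at 37C and 5% CO2. Viability is read by CellTiter-Fluor fluorescence after 1hr.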

[13] = Caspase-3/7 induction in CHO-K1 cells by small molecules, qHTS assay (AID 1346980); note: nearly all actives have a fitted effect of over 15% in size
Outline: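 Luminescent Caspase-Glo 3/7 read (30min, room temperature) quantified apoptosis induction. Cells were wild-type CHO-K1, treated with compound for 17hr at 37 C and 5% CO2.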

[14] = Caspase-3/7 induction in HepG2 cells by small molecules, qHTS cell viability counter screen (AID 1346981); note: series mostly up to about 92 µM; nearly all actives have a fitted effect of over 30% in size
Outline: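 Viability determined by CellTiter-Fluor fluorescence in HepG2 wells also used for the luminescent Caspase-Glo 3/7 read. Compounds were present for 16 hr at 37 C, 5% CO2 before reagent addition.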

[15] = molecular target: Nuclear receptor subfamily 1 group I member 2 (Homo sapiens) (UniProt O75469); test: Human pregnane X receptor (PXR) small molecule agonists, qHTS assay (AID 1346982); note: nearly all actives have a fitted effect of over 35% in size
Outline: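 Compound-induced hPXR transactivation of a CYP3A4 luciferase reporter was scored in HepG2 PXR-Luc cells over 24 hr at 37 C, 5% CO2, by luminescence.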

[16] = molecular target: Acetylcholinesterase (Homo sapiens) (UniProt P22303); test: Acetylcholinesterase (AChE) small molecule antagonists: colormetric cell-based qHTS assay (AID 1347395; calls by dose curve; note: nearly all actives have a fitted effect of over 30% in size)
Outline: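 Colorimetric read-out: DTNB detects thiocholine released when cellular AChE in SH-SY5Y cells hydrolyses acetylthiocholine. Cells attached overnight, received compound for 30 min at 37 C, then substrate mix for 90 min at 37 C.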

[17] = molecular target: Nuclear receptor subfamily 1 group I member 2 (Rattus norvegicus) (UniProt Q9R1A7); test: Rat pregnane X receptor (rPXR) activation by small molecules, qHTS assay (AID 1346983); conditions: rPXR luciferase reporter cells, One-Glo luminescence, 24 h; stronger effect = higher value; note: nearly all actives have a fitted effect of over 20% in size
Outline: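 Luminescent readout (One-Glo luciferase, 30 min room temperature) followed 24 hr compound treatment at 37 C of rPXR cells plated 2,000 per well and preincubated 5hr; qHTS format with compounds delivered in DMSO.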

[18] = molecular target: Nuclear receptor subfamily 1 group I member 2 (Homo sapiens) (UniProt O75469); test: CYP3A4 induction through human pregnane X receptor (PXR) by small molecules, qHTS assay (AID 1346984); note: nearly all actives have a fitted effect of over 40% in size
Outline: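 Readings come from a luciferase reporter: DPX-2 cells, which are HepG2 cotransfected with PXR and a CYP3A4-promoter construct, were exposed to test compounds for 24 h at 37C before One-Glo detection.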

[19] = molecular target: Nuclear receptor subfamily 1 group I member 2 (Homo sapiens) (UniProt O75469); test: Human pregnane X receptor (PXR) activation by small molecules, qHTS assay (AID 1346985); note: nearly all actives have a fitted effect of over 40% in size
Outline: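 DPX-2 cells (HepG2 co-transfected with a PXR response element and a CYP3A4-promoter luciferase construct) were seeded at 2,000 per well, rested 5 hr at 37C, then exposed to DMSO-dissolved compounds for 24 hr. Activation was read as luciferase luminescence.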

[20] = qHTS assay to identify small molecule agonists of the TGF-beta/Smad signaling pathway - cell viability counter screen (AID 1346829); note: top concentration of the series differs between compounds; nearly all actives have a fitted effect of over 45% in size
Outline: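 After overnight seating at 37 C and 5% CO2, reporter cells got compounds for 5 hr and FRET substrate for 2 hr; cell viability then came from CellTiter-Glo luminescence.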
% is set by controls: 0 for no effect and ±100 for the full control effect.

Sequence of Nuclear receptor subfamily 1 group I member 2 (Rattus norvegicus) (Q9R1A7 whole entry, looked up): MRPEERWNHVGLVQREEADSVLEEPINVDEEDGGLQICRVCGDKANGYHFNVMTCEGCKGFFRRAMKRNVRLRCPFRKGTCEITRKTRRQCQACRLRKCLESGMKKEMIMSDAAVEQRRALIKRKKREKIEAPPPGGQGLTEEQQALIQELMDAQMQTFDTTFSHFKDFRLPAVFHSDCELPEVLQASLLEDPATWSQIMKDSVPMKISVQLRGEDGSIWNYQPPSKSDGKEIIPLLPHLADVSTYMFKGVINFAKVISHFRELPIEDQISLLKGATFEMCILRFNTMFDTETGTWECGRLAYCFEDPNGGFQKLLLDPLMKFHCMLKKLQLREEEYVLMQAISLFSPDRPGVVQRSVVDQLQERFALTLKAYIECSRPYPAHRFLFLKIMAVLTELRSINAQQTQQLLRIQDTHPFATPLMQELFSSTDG
Sequence of Acetylcholinesterase (Homo sapiens) (P22303 whole entry, looked up): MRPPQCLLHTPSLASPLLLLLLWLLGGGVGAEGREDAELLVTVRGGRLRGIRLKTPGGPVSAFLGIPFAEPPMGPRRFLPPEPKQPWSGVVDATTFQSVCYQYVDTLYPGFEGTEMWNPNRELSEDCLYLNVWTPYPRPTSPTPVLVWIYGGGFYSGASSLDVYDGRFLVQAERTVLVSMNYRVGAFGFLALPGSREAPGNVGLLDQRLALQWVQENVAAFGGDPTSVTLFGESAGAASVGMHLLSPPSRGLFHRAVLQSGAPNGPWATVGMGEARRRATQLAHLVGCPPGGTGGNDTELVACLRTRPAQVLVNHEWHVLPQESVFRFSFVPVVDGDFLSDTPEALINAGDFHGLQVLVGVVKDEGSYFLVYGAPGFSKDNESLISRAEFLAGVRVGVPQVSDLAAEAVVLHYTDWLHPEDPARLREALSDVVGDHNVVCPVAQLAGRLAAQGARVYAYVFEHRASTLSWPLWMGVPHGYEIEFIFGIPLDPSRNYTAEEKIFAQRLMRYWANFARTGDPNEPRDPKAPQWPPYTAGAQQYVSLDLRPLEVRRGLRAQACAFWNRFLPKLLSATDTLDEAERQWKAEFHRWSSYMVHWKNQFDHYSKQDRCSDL
Sequence of Thyrotropin-releasing hormone receptor (Homo sapiens) (P34981 whole entry, looked up): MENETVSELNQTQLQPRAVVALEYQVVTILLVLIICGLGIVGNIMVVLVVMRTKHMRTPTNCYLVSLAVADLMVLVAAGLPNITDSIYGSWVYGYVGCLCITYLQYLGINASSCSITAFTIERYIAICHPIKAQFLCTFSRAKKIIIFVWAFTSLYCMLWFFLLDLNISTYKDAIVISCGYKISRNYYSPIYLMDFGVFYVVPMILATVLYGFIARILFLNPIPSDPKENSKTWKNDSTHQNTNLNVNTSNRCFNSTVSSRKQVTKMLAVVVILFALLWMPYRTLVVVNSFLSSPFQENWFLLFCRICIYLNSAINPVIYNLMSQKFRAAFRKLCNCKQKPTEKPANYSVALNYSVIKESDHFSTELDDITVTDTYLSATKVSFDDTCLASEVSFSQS
Sequence of Nuclear receptor subfamily 1 group I member 2 (Homo sapiens) (O75469 whole entry, looked up): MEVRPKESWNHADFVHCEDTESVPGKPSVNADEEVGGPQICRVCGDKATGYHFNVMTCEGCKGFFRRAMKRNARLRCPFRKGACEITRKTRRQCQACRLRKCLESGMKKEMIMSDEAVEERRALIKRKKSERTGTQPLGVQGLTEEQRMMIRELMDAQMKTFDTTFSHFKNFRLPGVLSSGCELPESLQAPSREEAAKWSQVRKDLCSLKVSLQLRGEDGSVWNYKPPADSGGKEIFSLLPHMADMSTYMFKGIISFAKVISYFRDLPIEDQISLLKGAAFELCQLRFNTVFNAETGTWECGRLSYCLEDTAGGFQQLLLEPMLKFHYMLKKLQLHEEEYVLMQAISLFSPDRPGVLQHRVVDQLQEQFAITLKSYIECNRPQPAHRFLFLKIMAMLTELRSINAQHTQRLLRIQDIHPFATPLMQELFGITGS
Sequence of Progesterone receptor (Homo sapiens) (P06401 whole entry, looked up): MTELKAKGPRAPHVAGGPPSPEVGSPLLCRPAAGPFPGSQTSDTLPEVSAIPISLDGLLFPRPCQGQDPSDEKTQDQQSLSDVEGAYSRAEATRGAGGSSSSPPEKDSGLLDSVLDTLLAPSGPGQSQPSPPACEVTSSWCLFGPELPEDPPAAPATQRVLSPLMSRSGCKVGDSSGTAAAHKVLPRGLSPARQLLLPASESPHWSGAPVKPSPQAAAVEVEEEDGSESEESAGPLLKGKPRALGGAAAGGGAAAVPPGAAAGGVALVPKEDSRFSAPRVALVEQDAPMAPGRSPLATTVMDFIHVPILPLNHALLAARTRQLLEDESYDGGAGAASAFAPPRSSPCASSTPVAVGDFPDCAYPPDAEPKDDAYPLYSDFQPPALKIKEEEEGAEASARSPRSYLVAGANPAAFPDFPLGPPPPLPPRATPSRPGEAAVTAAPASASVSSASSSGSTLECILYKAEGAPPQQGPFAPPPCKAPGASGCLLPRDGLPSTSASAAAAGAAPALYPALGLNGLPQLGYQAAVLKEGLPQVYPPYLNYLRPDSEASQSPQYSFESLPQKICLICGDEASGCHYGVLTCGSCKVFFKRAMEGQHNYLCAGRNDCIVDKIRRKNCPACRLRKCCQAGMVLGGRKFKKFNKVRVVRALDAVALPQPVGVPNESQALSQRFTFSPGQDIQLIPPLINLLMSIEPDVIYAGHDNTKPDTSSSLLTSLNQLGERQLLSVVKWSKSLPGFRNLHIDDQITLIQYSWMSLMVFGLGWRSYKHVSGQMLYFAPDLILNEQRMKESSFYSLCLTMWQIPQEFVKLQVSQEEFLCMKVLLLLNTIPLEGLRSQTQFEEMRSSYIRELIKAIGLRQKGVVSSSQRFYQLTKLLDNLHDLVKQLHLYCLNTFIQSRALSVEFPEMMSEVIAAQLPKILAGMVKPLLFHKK

NC(=O)CF
inactive: Potency [1] | Potency [2] | Potency [3] | Potency [4] | Potency [5] | Potency [6] | outcome [7] | Potency [8] | outcome [9] | Potency [10] | Potency [11] | Potency [12] | Potency [13] | Potency [14] | Potency [15] | Potency [16]

CCCC(C)(COC(N)=O)COC(=O)NC(C)C (stereo unspecified)
inactive: Potency [1] | Potency [2] | Potency [3] | Potency [4] | Potency [5] | Potency [6] | outcome [7] | Potency [8] | outcome [9] | Potency [10] | Potency [11] | Potency [12] | Potency [13] | Potency [14] | Potency [15] | Potency [16]

C[N+](C)(C)CCOC(=O)C(O)(c1ccccc1)c1ccccc1
inactive: Potency [1] | Potency [2] | Potency [3] | Potency [4] | Potency [5] | Potency [6] | outcome [7] | Potency [8] | outcome [9] | Potency [10] | Potency [11] | Potency [12] | Potency [13] | Potency [14] | Potency [15] | max activation [17] -2.47% | outcome [18] | Potency [19] | Potency [16]

COc1cc(CC#N)cc(OC)c1OC
inactive: Potency [1] | Potency [2] | Potency [3] | Potency [4] | Potency [5] | Potency [6] | outcome [7] | Potency [8] | outcome [9] | Potency [10] | Potency [11] | Potency [12] | Potency [13] | Potency [15] | Potency [16]

CCOC(=O)NC(O)C(Cl)(Cl)Cl (stereo unspecified)
inactive: Potency [1] | Potency [2] | Potency [3] | Potency [4] | Potency [5] | Potency [6] | Potency [20] | outcome [7] | Potency [10] | Potency [11] | Potency [12] | Potency [13] | Potency [14] | Potency [15] | max activation [17] -1.22% | outcome [18] | Potency [19] | Potency [16]

C=CC(=O)OCC
inactive: Potency [1] | Potency [2] | Potency [3] | Potency [4] | Potency [5] | Potency [20] | outcome [7] | Potency [8] | outcome [9] | Potency [11] | Potency [12] | Potency [13] | Potency [15] | Potency [16]

O=C(Cc1ccccc1)OCCc1ccccc1
inactive: Potency [1] | Potency [2] | Potency [3] | Potency [4] | Potency [5] | Potency [6] | outcome [7] | outcome [9] | Potency [10] | Potency [11] | Potency [12] | Potency [13] | Potency [14] | Potency [15] | Potency [16]

O=CC=O
inactive: Potency [1] | Potency [2] | Potency [3] | Potency [4] | Potency [5] | Potency [6] | Potency [20] | outcome [7] | Potency [10] | Potency [11] | Potency [12] | Potency [13] | Potency [14] | Potency [15] | max activation [17] -4.84% | outcome [18] | Potency [19] | Potency [16]
